High-throughput results (PubChem)
Mtb UGM inh: blocks M. tuberculosis UGM enzyme | hit rate 0.06% among 320,000 | inhibition, % at 10 µM | purified UGM, fluorescence polarization probe displacement; in the data active = inhibition above about 10%, passing the limit was not always enough
Mtb bLac sens: beta-lactam sensitization of Mtb H37Rv. M. tuberculosis H37Rv growth with meropenem, percent inhibition. inhibition, % at 25 µM. hit rate 0.27% among 330,000. AID 434955; call rule not given here;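 note: growth measured after seven days incubation then overnight dye step; 0% = bacteria only wells and 100% = bacteria with antibiotic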
GDH-TPI counter: inhibits GDH-TPI coupling enzymes, artifact for Mtb FBA screen; hit rate 1.2% among 360,000; inhibition, % at 4.8 µM; GDH-TPI coupled enzyme counterscreen, NADH absorbance; AID 588335; in the data active = inhibition above about 30%;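 note: 0% = DMSO wells and 100% = wells lacking the enzyme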
RecA splice inh: blocks M. tuberculosis RecA intein splicing. P9WHJ3. cell-free RecA intein splicing, fluorescence. inhibition, % (no concentration beside the values). hit rate 0.75% among 290,000; in the data active = inhibition above about 30%;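 note: 0% = vehicle wells and 100% = reference inhibitor control wells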
FBA Mtb inh: inhibits M. tuberculosis FBA enzyme | AID 588726 | P9WQA3 | hit rate 2.3% among 360,000 | inhibition, % at 1 µM | purified M. tuberculosis FBA, fluorescence read-out; in the data active = inhibition above about 27%;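 note: 0% = vehicle and 100% = reference inhibitor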
Rv3671c inh: inhibitors of M. tuberculosis serine protease Rv3671c; P9WHR9; inhibition, % at 5.96 µM; hit rate 0.048% among 320,000; AID 2606;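 note: extracellular domain of Rv3671c used as enzyme; 0% = enzyme with DMSO and 100% = no enzyme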
Target sequence (P9WHR9 whole entry, looked up, the tested form may be a part): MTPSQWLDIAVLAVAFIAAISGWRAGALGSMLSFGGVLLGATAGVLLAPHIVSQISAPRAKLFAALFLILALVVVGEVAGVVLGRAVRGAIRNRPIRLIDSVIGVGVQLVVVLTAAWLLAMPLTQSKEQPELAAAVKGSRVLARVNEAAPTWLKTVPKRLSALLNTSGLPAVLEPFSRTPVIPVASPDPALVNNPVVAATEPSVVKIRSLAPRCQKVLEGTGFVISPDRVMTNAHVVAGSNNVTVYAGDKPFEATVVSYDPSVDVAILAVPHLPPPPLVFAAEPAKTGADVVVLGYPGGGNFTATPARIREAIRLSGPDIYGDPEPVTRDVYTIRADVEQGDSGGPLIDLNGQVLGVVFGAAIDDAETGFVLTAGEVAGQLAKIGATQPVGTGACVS
Rv3671c confirm: Rv3671c protease inhibition, confirmation; shares compounds with Rv3671c inh; inhibition, % at 5.96 µM; hit rate 40% among 140; AID 2761
* hit, by the source's call; u = inconclusive; x = not tested or not shown. Sampled rows, rich in hits. Any-hit rate of the full collection: about 4%. Cut-off read from the data, not from the text of the source, unless noted: active = inhibition above about 38%; inactive = the rest.

SMILES	Mtb UGM inh	Mtb bLac sens	GDH-TPI counter	RecA splice inh	FBA Mtb inh	Rv3671c inh	Rv3671c confirm
Cc1ccc(-c2cc3nc(NCCc4ccncc4)n(C)c(=O)c3s2)cc1	x	x	22	x	4	x	x
Cn1c(/C(C#N)=C/c2cccc(O)c2)nc2ccccc21	-2	4	16	4	2	1	x
COc1ccc(C(=O)N/N=C/c2cc3ccccc3[nH]c2=S)cc1	5	40	26	14	1	44*	45*
CNc1ccc2c3c(cccc13)C(=O)N(C)C2=O	u	5	5	-295	-11	77*	69*
O=[N+]([O-])c1cc(/C=N/Nc2nc3ccccc3[nH]2)c(O)cc1O	0	8	x	40*	x	60*	29
CCCCCNC(=O)c1[nH]c(C(F)(F)F)nc1-c1ccccc1	x	x	x	x	2	x	x
CCOC(=O)c1ccc(NC(=O)c2cn(-c3ccccc3)nc2-c2ccncc2)cc1	-4	-2	10	0	0	193*	-40
CCN1CCN(c2cc(C)c3cc(NC(=O)CCC(=O)N4CCN(c5ccccc5)CC4)ccc3n2)CC1	-2	4	5	2	25	9	x
Cc1cc(OC(=O)c2ccco2)c2c(C)cc(=O)oc2c1	0	0	5	12	1	47*	74*
O=C(NCC1CCCO1)c1onc(CSc2ccc(Cl)cc2)c1C(=O)O (stereo unspecified)	6	24	4	-3	3	84*	0
O=C1CC(N2CCN(S(=O)(=O)c3ccccc3F)CC2)C(=O)N1c1ccccc1Cl (stereo unspecified)	-2	3	5	x	3	-6	x
Cc1ccc(-n2c(SCC(=O)Nc3ccc4c5c(cccc35)CC4)nc(O)cc2=O)cc1	2	3	-2	4	1	45*	-8
Clc1ccsc1-c1ccnc(-n2cccc2)n1	0	4	3	6	7	-8	x
CC(C)NC(=O)C1(C)CCCN1C(=O)c1cc(C#N)cs1 (stereo unspecified)	x	x	0	x	1	x	x
Cc1cc(NC(=O)CSCC(=O)OCC(=O)c2ccc(Br)cc2)no1	x	x	1	x	0	x	x
CCn1c(SCC(=O)N/N=C/C(C)=C/c2ccco2)nnc1-c1ccccc1	2	5	22	-2	-1	-2	x
N#CCCN(CCC#N)C(=O)C1c2ccccc2Oc2ccccc21	73*	4	10	x	4	84*	-2
CCOC(=O)NC(=O)/C(C#N)=C\Nc1sccc1C(=O)OC	5	-7	6	0	-2	41*	2
C(=N\Nc1nc2ccccc2[nH]1)/c1cccc2cccnc12	-1	83	18	4	-1	38*	27
COc1cccc(/C=N/Nc2ccc([N+](=O)[O-])cn2)c1O	0	15	5	3	-8	81*	-4
O=[N+]([O-])c1cc(Cl)cc(/C=N/NC(=S)Nc2ccc(S(=O)(=O)N3CCOCC3)cc2)c1O	3	40	20	x	-10	58*	14
O=C(O)C1C2C=CC(C2)C1C(=O)NCc1cccnc1 (stereo unspecified)	1	-5	3	-2	1	77*	-9
CC1=C(C(N)=O)C(c2ccccc2)n2nc(-c3cccc(C)c3)nc2N1 (stereo unspecified)	-1	-3	6	3	3	65*	60*
COCCNc1nc(Nc2ccc(Cl)cc2F)c2sccc2n1	x	x	6	x	1	x	x
Cc1cc(N)ccc1-n1c(C)ccc1C	2	3	-2	2	3	83*	1
SMILES	Mtb UGM inh	Mtb bLac sens	GDH-TPI counter	RecA splice inh	FBA Mtb inh	Rv3671c inh	Rv3671c confirm
Nc1ccc(Nc2nc3ccccc3[nH]2)cc1	-1	-3	-1	-4	1	50*	46*
N#CCCN(C(=O)CSc1nc2ccccc2c(=O)[nH]1)c1ccc(F)cc1	1	-7	3	x	-2	3	x
CCCCNC(=O)COC(=O)c1ccc(Cl)c(S(N)(=O)=O)c1	0	-5	14	x	2	43*	-5
O=C(CCc1nnc2ccc(NCc3ccccc3)nn12)NC1CCCC1	-1	1	2	1	1	-3	x
Cc1c(C)c2ccc(OCC(=O)Nc3ccccc3C(N)=O)cc2oc1=O	0	-8	11	6	3	2	x
CC(C)Oc1ccc(CCC(=O)N/N=C/c2ccc3c(c2)OCO3)cc1	3	1	0	0	2	38*	0
CCCCc1cc(=O)oc2c(C)c(OCC(=O)NCc3ccccn3)ccc12	0	-2	-12	-7	3	-8	x
O=C(N/N=C\c1ccoc1)c1ccco1	2	0	-5	1	5	6	x
CCCc1cc(=O)oc2cc(C)cc(OCC(=O)NC3CCN(Cc4ccccc4)CC3)c12	-2	7	6	-2	23	125*	-2
Cc1ccc(-n2c(=S)[nH]c3c(oc4ccccc43)c2=O)cc1C	-1	-1	1	1	-1	-2	x
Cc1cc(N2CCN(C)CC2)nc2ccc(NC(=O)CCC(=O)NCCCOC(C)C)cc12	0	1	4	-4	25	4	x
Cc1cccc2cc(C(c3nnnn3C3CCCC3)N3CCOCC3)c(=O)[nH]c12 (stereo unspecified)	1	7	16	-3	2	4	x
Cc1ccc(SCc2[nH]nc3c2C(C(C)C)C(C#N)=C(N)O3)cc1 (stereo unspecified)	0	-1	0	7	-1	2	x
CCN1/C(=C/C=C/c2oc3ccc(-c4ccccc4)cc3[n+]2CC)Oc2ccc(-c3ccccc3)cc21	u	95	12	-8	-19	60*	-16
Cc1cc(C)n2nc(SCC(=O)N/N=C/c3ccccn3)nc2n1	1	1	0	2	-4	76*	-6
Cc1cccc2c(=O)oc(-c3ccccc3Cl)nc12	1	4	2	0	0	51*	72*
CCc1sc(C(=O)Nc2cccc(-n3cnnn3)c2)cc1C	2	0	5	x	-2	-15	x
COc1ccc(CCNC(=O)CSc2nc3sc(C(=O)O)c(C)c3c(=O)[nH]2)cc1OC	1	-3	10	-1	-1	4	x
CC(=O)Nc1cccc(C)c1	-1	-2	3	x	0	2	x
CC(C)(C)c1ccc(Oc2coc3cc(OCC(=O)O)ccc3c2=O)cc1	1	-4	-3	-1	2	49*	-11
Cn1c(/C(C#N)=C/c2ccc(-c3ccc(S(N)(=O)=O)cc3)o2)nc2ccccc21	7	-1	40*	x	-5	47*	-4
CCC(=O)c1ccc(OC(=O)Cc2ccc(OC)cc2)cc1	1	4	10	12	1	51*	55*
Cc1cc(O)ccc1N=Cc1c(C(F)(F)F)[nH][nH]c1=O	5	2	2	-6	-3	99*	-4
COc1ccc(NC(=O)CSc2nnc3ccc(-c4cccnc4)nn23)c(OC)c1	1	-8	5	-1	2	5	x
